# Assay outcomes (PubChem)
# An excerpt weighted towards active compounds, which were near 2.5% of everything screened.
# Cruzain inh Det – blocks cruzain activity in presence of Triton detergent. 200,000 compounds, 0.43% hits. purified cruzain, Z-FR-AMC fluorescence, 0.01% Triton. Potency, µM, most hits filed as inhibitors. P25779. AID 1478; further: nearly all actives have a fitted effect of over 40% in size
# Target sequence (P25779 123-467 limits assumed): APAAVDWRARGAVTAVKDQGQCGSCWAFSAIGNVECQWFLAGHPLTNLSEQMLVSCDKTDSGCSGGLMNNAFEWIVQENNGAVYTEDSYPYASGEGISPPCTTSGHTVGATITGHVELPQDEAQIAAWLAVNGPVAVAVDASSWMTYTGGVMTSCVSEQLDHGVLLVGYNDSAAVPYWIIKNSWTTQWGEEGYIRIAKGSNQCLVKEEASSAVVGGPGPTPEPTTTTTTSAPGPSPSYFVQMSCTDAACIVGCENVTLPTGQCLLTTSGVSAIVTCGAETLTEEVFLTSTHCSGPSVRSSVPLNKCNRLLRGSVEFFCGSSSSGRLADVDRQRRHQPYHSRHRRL
#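 15 min RT preincubation of 1.5 nM cruzain with compound, then 2 uM Z-FR-AMC added; kinetic AMC fluorescence, 60 s delta. Triton X-100 0.01%, pH 5.5.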
# Cruzain noTriton – inhibitors of Trypanosoma cruzi cruzain without detergent; P25779; purified cruzain, Z-FR-AMC fluorescence, no detergent; Potency, µM, most hits filed as inhibitors; 200,000 compounds, 2.3% hits; further: nearly all actives have a fitted effect of over 40% in size
#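 Detergent-free condition (0.00005% Triton X-100) in acetate buffer pH 5.5 with DTT. 1.5 nM enzyme and compound were pre-mixed 15 min, then 2 uM Z-FR-AMC substrate added; reaction progress from fluorescence change between first and third reads (60 s).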
# Numbers stand for hits; n = inactive; u = inconclusive. The call rests on the fitted dose curve; in most records, active means well fitted curve in the direction sought with a large enough effect; inconclusive means small, poorly fitted or top-dose-only effect, or another doubt; inactive means no such curve, though single readings can be large; an effect the other way counts as inactive or inconclusive.
SMILES,Cruzain inh Det,Cruzain noTriton
COc1ccc(CCNC(=O)c2ccc3nc(-c4ccco4)c(-c4ccco4)nc3c2)cc1OC,14µM,n
Cc1csc2nc(-c3cccc(NC(=O)C(C)C)c3)cn12,n,n
CCOC(=O)Nc1ccc2c(CN3C(=O)NC4(CCCC4)C3=O)cc(=O)oc2c1,n,n
CCOc1ccc(S(=O)(=O)Nc2ccccc2C(=O)NCc2ccco2)cc1,n,n
CCOC(=O)c1cccc(NC(=O)CCCn2c(C)c3cnn(-c4ccccc4)c(=O)c3c2C)c1,n,u
O=C(NCCc1nc2ccccc2[nH]1)c1ccc(Cl)c([N+](=O)[O-])c1,1.26µM,2µM
O=c1c2ccccc2[nH]c(=S)n1CCc1ccccc1,n,u
Cc1ccc(NC(=O)/C=C/c2ccc([N+](=O)[O-])s2)cc1,n,32µM
CCOC(=O)c1[nH]c(C)c(CCC(=O)Nc2ccc(C(C)=O)cc2)c1C,n,n
COc1ccc(-c2c(C#N)c(SCC(=O)Nc3ccccc3C)nc(C)c2C(=O)Nc2ccc(Cl)cc2)cc1,n,n
O=C(NCc1ccco1)c1cc(-c2cccs2)nc2ccccc12,n,n
O=C(CSc1nnc2c(n1)[nH]c1ccc(F)cc12)OCc1ccccc1,n,13µM
COc1ccccc1C1CC(=O)Oc2cc3c(cc21)OCO3 (stereo unspecified),n,n
CCOc1ccc(Br)cc1S(=O)(=O)Nc1ccc(C(=O)Nc2ccccc2OC)cc1,n,16µM
Cc1ccc(C2=N/C(=C/c3cccs3)C(=O)N2Nc2ccccc2)cc1,n,25.1µM
CC(C)(C)c1ccc(C(=O)NCC(=O)OCC(=O)c2ccc3c(c2)-c2ccccc2C3)cc1,n,25µM
COc1ccc(C(=O)N2CCN(c3nc4c(C)c(Cl)ccc4s3)CC2)c(OC)c1,n,u
CS(=O)(=O)N1CCN(c2ccc(NC(=O)CSc3ccc(Cl)cc3)cc2)CC1,n,3.98µM
CCc1ccc(CNC(=O)c2sc3ncccc3c2-n2c(C)ccc2C)cc1,n,n
Fc1ccccc1-c1nc(-c2ccccc2)no1,n,n
COc1ccccc1/C=N/NC(=O)c1ccccc1NS(=O)(=O)c1ccc(C)cc1,n,n
O=C(COc1cc(Cl)ccc1Cl)Nc1ccc2c(c1)CCC2,n,25.1µM
Cc1nn(-c2ccccc2Cl)c(Cl)c1/C=N/Nc1nc2ccccc2s1,n,12.6µM
Nc1ccc(Sc2cc(Cl)nc(N)n2)cc1,n,13µM
O=C(CN1C(=O)/C(=C/c2ccccc2)SC1=S)Nc1ncc(Cc2ccccc2)s1,n,3.98µM
SMILES,Cruzain inh Det,Cruzain noTriton
CCn1c(=N)c(C(=O)OC)cc2c(=O)n3ccccc3nc21,0.199µM,n
Cc1cccc(C(=O)N2CCc3cc(-c4nc(NC(=O)Cn5nnc6ccccc6c5=O)sc4C)ccc32)c1,n,10µM
Cc1ccc2cc(/C=C3\N=C(c4ccccc4)OC3=O)c(N3CCOCC3)nc2c1,n,u
COc1ccccc1NC(=O)C(=O)N/N=C(\C)CC(=O)Nc1ccc(OCc2ccccc2)cc1,n,n
O=C(CCN1CCc2ccccc2CC1)c1ccc2c(c1)OCCO2,u,16µM
CCn1c(=N)c(C(=O)NCc2ccccc2)cc2c(=O)n3cccc(C)c3nc21,n,n
Cc1ccc(CCNC(=O)c2ccc(CSCc3ccccc3C)o2)cc1,n,n
COc1cc(OC)c(NS(=O)(=O)c2ccc3c(c2)CCCN3C(C)=O)cc1Cl,n,n
CCOC(=O)c1c(S(=O)(=O)N2CCC(C(=O)N3CCN(c4cccc(C)c4C)CC3)CC2)c(C)n(C)c1C,n,u
O=C(CNC(=O)C1CCCCC1)Nc1ccccc1Cl,n,n
COc1ccc2cc(CN(CCc3ccccc3)Cc3nnnn3Cc3ccco3)c(=O)[nH]c2c1,n,n
Cc1ccc(NC(=O)N2CC3CCCN3c3ccccc32)cc1C (stereo unspecified),n,u
COc1ccc(CCNC(=O)CCc2c(C)nc3c(c(C)nn3-c3ccccc3)c2C)c(OC)c1,n,n
COC(CNC(=O)c1ccc2nc(-c3cccs3)c(-c3cccs3)nc2c1)OC,n,n
COc1ccc(CNC(=O)Cn2nc(C)n3cccc3c2=O)cc1,n,25.1µM
C[C@H]1C2C=C[C@H]1[C@@H](C(=O)O)[C@@H]2c1c2ccc(=O)c(O)c-2oc2c(O)c(O)ccc12,n,n
COc1ccc(NC(=O)Cn2c(=O)n(Cc3nc(-c4ccccc4)no3)c(=O)c3cc4c(cc32)OCO4)cc1Cl,n,u
COc1ccc(/C=C2/N=C(SCC(=O)Nc3cc(C)on3)N(c3ccccc3)C2=O)cc1,n,n
CCCC(=O)OC(C(=O)Nc1cc(C(F)(F)F)ccc1Cl)c1ccccc1 (stereo unspecified),n,n
CCOc1ccc(C(=O)Nc2ccc3nc(SCC(=O)N4CCOCC4)sc3c2)cc1,n,u
Cc1ccc(C(=O)Nc2ccc(N3CCOCC3)cc2)cc1,n,n
Cc1ccc2c(CN3CCN(S(=O)(=O)/C=C/c4ccccc4)CC3)cc(=O)oc2c1,n,25.1µM
Cc1cccc(Cn2c(CNS(=O)(=O)c3ccc(C(C)C)cc3)nc3cccnc32)c1,n,n
Cc1cccc(C(=O)Nc2ccc3nc(SCC(=O)N4CCc5ccccc54)sc3c2)c1,n,u
CCc1cccc(C)c1NC(=O)CSc1nc2ccc(N3C(=O)c4ccccc4C3=O)cc2s1,n,u
SMILES,Cruzain inh Det,Cruzain noTriton
CCc1cccc(C)c1NC(=O)C1CCN(c2nnc(C)c3c(C)n(-c4ccccc4)nc23)CC1,n,n
CCOC(=O)c1cccc(NS(=O)(=O)c2cc(-c3cnc(C4CC4)o3)ccc2C)c1,n,n
COc1ccc(-n2c(C)nn(C)c2=O)cc1,n,n
CCc1nc2nc(C)cc(Nc3ccc(Br)cc3F)n2n1,n,n
Cn1c(=O)c2ncn(CC(=O)Nc3ccc4c5c(cccc35)CC4)c2n(C)c1=O,12.6µM,12.6µM
CCOC(=O)c1cc2c(=O)n3ccccc3nc2n(CC2CCCO2)c1=NC(=O)c1cc(C)cc(C)c1 (stereo unspecified),n,n
CCN(C(=O)CSc1nc(-c2ccccc2)no1)c1cccc(C)c1,n,n
Cc1ccc(NC(=O)C(=O)NCC(c2ccc3c(c2)OCO3)N2CCN(C)CC2)c(C)c1 (stereo unspecified),n,n
Cc1c(Cl)ccc2sc(NC(=O)CN3C(=O)c4ccccc4C3=O)nc12,n,10µM
O=C(Nc1cccc(C(F)(F)F)c1)c1ccc2nc(-c3ccco3)c(-c3ccco3)nc2c1,14µM,u
Cc1ccccc1Cn1cc(CCC(=O)NCc2cccc(Br)c2)c2ccccc21,n,n
Cc1c(Cl)cccc1NC(=O)Cn1cnc2nc3c(cc2c1=O)CCCC3,n,n
Cc1ccc(S(=O)(=O)NC(CC(N)=O)C(=O)O)cc1 (stereo unspecified),n,n
Cc1ccc(C(=O)N2CCN(c3ccc(NC(=O)CSc4ccc(Cl)cc4)cc3)CC2)cc1,n,n
O=C1O/C(=C/c2ccccc2)N=C1c1ccccc1,12.6µM,15.8µM
COc1ccc(C)cc1S(=O)(=O)Nc1ccc(F)cc1,n,n
Cc1ccc(OCC(=O)Nc2ccc3nc(SCC(=O)N4CCCC4)sc3c2)cc1C,n,n
Cc1ccc(S(=O)(=O)c2nnn3c2nc(NCc2ccc4c(c2)OCO4)c2sccc23)cc1C,n,25µM
